Results as given in the supplement of paper PMC10849652.
The full data set covers some 7,900 targets. This sample favours those with a hit. About 0.6% of all pairs of compound and target were hits.

What was measured:
Experiment in all cases: log2 fold change, soluble protein after heating vs DMSO (PISA); higher = thermal stabilisation; K562 cells, 10 uM, 30 min; active = over 0.2 and 3.5 SD of the protein, either way, in both replicates (recomputed)
ZEB2 = ZEB2 (UniProt O60315)
How it was run: (§1)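 Values are thermal stability changes relative to control samples and are taken from duplicates. They are stated as log2 fold changes. Before quantification by TMTpro 16plex LC-MS/MS with equalised channel sums, K562 cells at 2×10^6 cells/mL were treated with 10 μM compound for 30 min, heated in aliquots for 3 min across 48°C-58°C, pooled, extracted in PBS with 0.5% NP-40 at 4°C, and centrifuged at 21,000xg for 90 min to give the soluble supernatant.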

ZER1 = ZER1 (UniProt Q7Z7L7)
Sequence of ZER1 (Q7Z7L7 whole entry, looked up): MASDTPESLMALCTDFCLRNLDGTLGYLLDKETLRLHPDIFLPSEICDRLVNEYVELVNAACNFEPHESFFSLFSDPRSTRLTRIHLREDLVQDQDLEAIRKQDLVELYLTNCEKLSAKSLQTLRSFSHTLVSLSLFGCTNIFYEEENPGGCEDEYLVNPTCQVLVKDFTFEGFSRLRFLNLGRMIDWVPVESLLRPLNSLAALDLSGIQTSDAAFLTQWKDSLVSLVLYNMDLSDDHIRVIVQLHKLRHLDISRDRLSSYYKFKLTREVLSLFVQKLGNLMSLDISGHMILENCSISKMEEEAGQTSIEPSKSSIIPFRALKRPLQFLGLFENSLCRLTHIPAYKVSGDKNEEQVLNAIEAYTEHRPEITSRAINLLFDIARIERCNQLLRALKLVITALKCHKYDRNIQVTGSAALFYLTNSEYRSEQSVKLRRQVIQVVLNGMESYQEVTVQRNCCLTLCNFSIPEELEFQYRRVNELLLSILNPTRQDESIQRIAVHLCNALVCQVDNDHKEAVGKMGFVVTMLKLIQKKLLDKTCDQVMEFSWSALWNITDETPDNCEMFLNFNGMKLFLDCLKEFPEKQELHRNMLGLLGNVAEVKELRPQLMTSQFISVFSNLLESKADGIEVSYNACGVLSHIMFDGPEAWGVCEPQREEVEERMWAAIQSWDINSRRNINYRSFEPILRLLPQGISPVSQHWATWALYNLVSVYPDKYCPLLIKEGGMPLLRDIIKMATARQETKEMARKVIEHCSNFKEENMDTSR
How it was run: as §1

ZFAND5 = ZFAND5 (UniProt O76080)
Sequence of ZFAND5 (O76080 whole entry, looked up): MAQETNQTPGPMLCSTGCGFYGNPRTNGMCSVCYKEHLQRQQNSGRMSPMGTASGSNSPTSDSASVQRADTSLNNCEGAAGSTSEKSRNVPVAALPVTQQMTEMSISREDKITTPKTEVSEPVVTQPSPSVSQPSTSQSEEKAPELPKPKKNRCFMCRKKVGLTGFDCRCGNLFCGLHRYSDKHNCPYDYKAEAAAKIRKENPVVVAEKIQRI
How it was run: as §1

ZFAND6 = ZFAND6 (UniProt Q6FIF0)
Sequence of ZFAND6 (Q6FIF0 whole entry, looked up): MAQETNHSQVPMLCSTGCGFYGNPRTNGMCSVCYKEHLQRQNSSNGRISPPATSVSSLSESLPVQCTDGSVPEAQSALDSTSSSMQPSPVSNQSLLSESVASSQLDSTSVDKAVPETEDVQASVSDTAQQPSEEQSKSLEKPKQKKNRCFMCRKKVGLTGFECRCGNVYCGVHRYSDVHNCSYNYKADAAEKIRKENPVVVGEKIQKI
How it was run: as §1

ZFP91 = ZFP91 (UniProt Q96JP5)
Sequence of ZFP91 (Q96JP5 whole entry, looked up): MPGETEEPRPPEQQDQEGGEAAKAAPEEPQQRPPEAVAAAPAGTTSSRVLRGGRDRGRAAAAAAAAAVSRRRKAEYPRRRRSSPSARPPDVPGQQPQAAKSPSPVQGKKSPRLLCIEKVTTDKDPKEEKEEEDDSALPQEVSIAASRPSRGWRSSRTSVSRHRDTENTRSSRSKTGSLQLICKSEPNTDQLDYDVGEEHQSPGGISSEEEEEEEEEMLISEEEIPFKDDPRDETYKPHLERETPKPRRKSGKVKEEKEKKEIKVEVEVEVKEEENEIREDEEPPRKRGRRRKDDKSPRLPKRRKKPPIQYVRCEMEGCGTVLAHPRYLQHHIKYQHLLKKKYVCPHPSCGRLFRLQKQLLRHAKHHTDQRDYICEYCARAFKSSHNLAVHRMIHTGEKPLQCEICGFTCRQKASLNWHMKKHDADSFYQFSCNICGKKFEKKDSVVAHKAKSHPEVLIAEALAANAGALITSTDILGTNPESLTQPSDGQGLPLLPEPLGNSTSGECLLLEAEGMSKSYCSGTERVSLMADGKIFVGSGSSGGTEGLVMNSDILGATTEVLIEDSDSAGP
How it was run: as §1

ZFPL1 = ZFPL1 (UniProt O95159)
Sequence of ZFPL1 (O95159 whole entry, looked up): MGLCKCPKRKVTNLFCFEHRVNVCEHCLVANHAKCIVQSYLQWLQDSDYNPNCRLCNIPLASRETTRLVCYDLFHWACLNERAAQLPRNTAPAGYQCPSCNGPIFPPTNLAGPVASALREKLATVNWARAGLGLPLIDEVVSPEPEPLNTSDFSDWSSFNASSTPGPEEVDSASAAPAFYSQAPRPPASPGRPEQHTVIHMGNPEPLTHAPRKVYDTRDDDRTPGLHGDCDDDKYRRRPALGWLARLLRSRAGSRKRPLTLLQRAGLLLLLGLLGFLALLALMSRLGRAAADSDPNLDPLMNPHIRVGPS
How it was run: as §1

ZMAT2 = ZMAT2 (UniProt Q96NC0)
Sequence of ZMAT2 (Q96NC0 whole entry, looked up): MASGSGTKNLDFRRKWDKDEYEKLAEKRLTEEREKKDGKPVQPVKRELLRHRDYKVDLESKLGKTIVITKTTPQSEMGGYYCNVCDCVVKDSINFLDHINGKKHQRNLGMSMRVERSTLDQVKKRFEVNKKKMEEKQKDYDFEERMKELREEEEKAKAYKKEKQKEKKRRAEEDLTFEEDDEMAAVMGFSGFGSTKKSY
How it was run: as §1

ZMYM1 = ZMYM1 (UniProt Q5SVZ6)
Sequence of ZMYM1 (Q5SVZ6 whole entry, looked up): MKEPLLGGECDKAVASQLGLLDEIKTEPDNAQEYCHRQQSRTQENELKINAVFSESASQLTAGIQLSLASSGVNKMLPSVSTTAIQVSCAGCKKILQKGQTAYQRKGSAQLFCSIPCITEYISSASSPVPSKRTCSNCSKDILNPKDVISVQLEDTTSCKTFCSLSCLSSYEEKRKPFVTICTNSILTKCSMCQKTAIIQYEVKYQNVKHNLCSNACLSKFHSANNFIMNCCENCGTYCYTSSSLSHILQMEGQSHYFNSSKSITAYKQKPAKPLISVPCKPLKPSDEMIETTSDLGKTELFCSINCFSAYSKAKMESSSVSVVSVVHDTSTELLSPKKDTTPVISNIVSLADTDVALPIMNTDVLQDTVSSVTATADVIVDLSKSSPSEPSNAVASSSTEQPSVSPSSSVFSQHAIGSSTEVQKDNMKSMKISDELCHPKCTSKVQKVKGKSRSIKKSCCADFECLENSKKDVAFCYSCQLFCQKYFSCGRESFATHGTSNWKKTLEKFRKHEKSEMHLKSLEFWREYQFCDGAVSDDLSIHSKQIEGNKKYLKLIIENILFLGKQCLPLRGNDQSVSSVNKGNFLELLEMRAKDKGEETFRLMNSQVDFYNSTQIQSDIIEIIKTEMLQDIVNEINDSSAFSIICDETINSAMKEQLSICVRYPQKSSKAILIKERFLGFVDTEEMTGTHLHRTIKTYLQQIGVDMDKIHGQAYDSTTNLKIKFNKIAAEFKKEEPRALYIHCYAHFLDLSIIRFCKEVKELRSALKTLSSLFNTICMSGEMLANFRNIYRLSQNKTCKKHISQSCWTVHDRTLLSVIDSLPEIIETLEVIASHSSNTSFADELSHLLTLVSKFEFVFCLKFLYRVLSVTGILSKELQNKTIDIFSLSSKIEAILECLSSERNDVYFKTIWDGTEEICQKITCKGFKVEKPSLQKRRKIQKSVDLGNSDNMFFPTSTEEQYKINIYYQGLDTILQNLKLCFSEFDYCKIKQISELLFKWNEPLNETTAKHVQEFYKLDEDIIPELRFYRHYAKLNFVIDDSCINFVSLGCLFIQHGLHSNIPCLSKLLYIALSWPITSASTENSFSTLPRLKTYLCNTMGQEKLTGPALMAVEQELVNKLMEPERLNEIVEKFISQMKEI
How it was run: as §1

ZMYM3 = ZMYM3 (UniProt Q14202)
Sequence of ZMYM3 (Q14202 whole entry, looked up): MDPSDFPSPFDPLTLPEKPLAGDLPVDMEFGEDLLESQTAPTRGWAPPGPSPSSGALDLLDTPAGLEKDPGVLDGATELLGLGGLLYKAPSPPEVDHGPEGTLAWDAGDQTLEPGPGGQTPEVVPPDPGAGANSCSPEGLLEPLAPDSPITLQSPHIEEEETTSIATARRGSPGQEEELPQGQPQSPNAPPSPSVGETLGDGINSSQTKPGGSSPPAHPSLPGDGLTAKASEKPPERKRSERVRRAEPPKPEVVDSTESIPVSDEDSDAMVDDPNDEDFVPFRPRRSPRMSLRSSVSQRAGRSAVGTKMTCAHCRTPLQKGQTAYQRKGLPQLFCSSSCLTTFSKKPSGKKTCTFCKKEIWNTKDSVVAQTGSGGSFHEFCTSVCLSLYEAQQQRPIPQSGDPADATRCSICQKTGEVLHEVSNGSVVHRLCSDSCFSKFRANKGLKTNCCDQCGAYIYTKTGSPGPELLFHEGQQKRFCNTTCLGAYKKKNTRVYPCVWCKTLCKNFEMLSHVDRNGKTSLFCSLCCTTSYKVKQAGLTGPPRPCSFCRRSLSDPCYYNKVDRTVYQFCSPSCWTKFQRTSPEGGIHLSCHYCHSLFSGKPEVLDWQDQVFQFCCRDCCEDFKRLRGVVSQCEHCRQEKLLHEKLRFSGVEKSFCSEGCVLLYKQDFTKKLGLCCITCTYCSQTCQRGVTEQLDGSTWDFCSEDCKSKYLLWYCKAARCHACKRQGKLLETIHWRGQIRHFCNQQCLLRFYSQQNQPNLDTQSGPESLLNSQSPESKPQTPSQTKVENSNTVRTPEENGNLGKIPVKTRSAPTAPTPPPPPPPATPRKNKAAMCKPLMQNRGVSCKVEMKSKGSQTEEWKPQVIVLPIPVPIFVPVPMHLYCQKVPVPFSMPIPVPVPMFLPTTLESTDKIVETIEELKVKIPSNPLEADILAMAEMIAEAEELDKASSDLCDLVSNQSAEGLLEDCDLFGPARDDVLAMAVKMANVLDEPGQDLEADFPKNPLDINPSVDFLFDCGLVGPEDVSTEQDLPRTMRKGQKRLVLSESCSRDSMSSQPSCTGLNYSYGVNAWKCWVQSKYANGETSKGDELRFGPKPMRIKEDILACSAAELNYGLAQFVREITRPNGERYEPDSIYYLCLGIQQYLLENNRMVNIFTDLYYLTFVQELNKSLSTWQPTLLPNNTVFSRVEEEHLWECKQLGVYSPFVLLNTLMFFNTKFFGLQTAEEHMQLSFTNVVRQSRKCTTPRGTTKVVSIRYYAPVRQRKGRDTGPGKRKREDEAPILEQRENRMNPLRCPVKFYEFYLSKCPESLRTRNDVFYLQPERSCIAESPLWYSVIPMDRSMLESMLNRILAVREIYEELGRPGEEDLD
How it was run: as §1

ZNF143 = ZNF143 (UniProt P52747)
How it was run: as §1

Measured: log2 fold change

Cc1ccc(NC(=O)c2ccc(CN3CC[C@H](N(C)C)C3)c(C(F)(F)F)c2)cc1Nc1nccc(-c2cncnc2)n1 [bafetinib]
inactive: ZEB2 -0.017 | ZER1 -0.055 | ZFAND5 -0.022 | ZFAND6 -0.013 | ZFP91 0.191 | ZFPL1 -0.022 | ZMAT2 -0.053 | ZMYM1 -0.028 | ZMYM3 -0.061 | ZNF143 -0.089

Fc1ccc(Cl)cc1-c1nc(Nc2ccncc2)c2nccnc2n1
inactive: ZEB2 -0.099 | ZER1 -0.022 | ZFAND5 0.003 | ZFAND6 -0.05 | ZFP91 0.007 | ZFPL1 0.101 | ZMAT2 0.018 | ZMYM1 -0.057 | ZMYM3 -0.012 | ZNF143 -0.058

NC1(c2ccc(-c3nc4ccn5c(=O)[nH]nc5c4cc3-c3ccccc3)cc2)CCC1
inactive: ZEB2 -0.127 | ZER1 0 | ZFAND5 0.019 | ZFAND6 0.056 | ZFP91 0.144 | ZFPL1 0.058 | ZMAT2 0.043 | ZMYM1 0.215 | ZMYM3 -0.036 | ZNF143 -0.023

FC(F)(F)c1ccc(/C=C/c2nc(COc3ccc(CCCCn4ccnn4)cc3)co2)cc1 [mubritinib]
inactive: ZEB2 -0.114 | ZER1 0.044 | ZFAND5 0.099 | ZFAND6 0.017 | ZFP91 -0.076 | ZFPL1 -0.007 | ZMAT2 0.049 | ZMYM1 -0.081 | ZMYM3 -0.072 | ZNF143 0.094

Cc1cccc(-c2[nH]c(C(C)(C)C)nc2-c2ccc3nccnc3c2)n1
inactive: ZEB2 0.031 | ZER1 -0.248 | ZFAND5 0.007 | ZFAND6 -0.088 | ZFP91 -0.069 | ZFPL1 0.032 | ZMAT2 0.088 | ZMYM1 0.042 | ZMYM3 -0.038 | ZNF143 0.021

CCCCN(Cc1ccc(C(=O)NO)cc1)C(=O)Nc1ccccc1 [Nexturastat A]
active: ZFAND5 0.371
inactive: ZEB2 0.047 | ZER1 0.012 | ZFAND6 0.027 | ZFP91 0.079 | ZFPL1 -0.064 | ZMAT2 -0.011 | ZMYM1 0.059 | ZMYM3 0.07 | ZNF143 0.19

C[C@@H]1COCCN1c1cc(C2(S(C)(=O)=O)CC2)nc(-c2cccc3[nH]ccc23)n1
inactive: ZEB2 0.001 | ZER1 0.107 | ZFAND5 0.041 | ZFAND6 0.127 | ZFP91 -0.124 | ZFPL1 -0.056 | ZMAT2 -0.022 | ZMYM1 0.029 | ZMYM3 -0.058 | ZNF143 -0.018

COc1cccc2cc(-c3nc([C@H]4CC[C@H](C(=O)O)CC4)n4ncnc(N)c34)[nH]c12
inactive: ZEB2 0.051 | ZER1 0.067 | ZFAND5 0.129 | ZFAND6 0.046 | ZFP91 -0.042 | ZFPL1 -0.039 | ZMAT2 0.071 | ZMYM1 -0.128 | ZMYM3 0.001 | ZNF143 0.05

NC(=O)c1ccc2nc(-c3ccc(Oc4ccc(Cl)cc4)cc3)[nH]c2c1
inactive: ZEB2 0.029 | ZER1 -0.311 | ZFAND5 -0.013 | ZFAND6 0.003 | ZFP91 0.017 | ZFPL1 0.055 | ZMAT2 0.019 | ZMYM1 -0.135 | ZMYM3 -0.02 | ZNF143 0.039

CC(C)(C)Cn1c(N)nc2ccc(-c3[nH]c(C(C)(C)C)nc3-c3ccc(F)cc3)nc21 [ralimetinib]
inactive: ZEB2 -0.075 | ZER1 0.089 | ZFAND5 0.024 | ZFAND6 -0.048 | ZFP91 -0.033 | ZFPL1 0.152 | ZMAT2 -0.024 | ZMYM1 0.078 | ZMYM3 -0.07 | ZNF143 0.112

NC1(Cc2ccc(Cl)cc2)CCN(c2ncnc3[nH]ccc23)CC1
inactive: ZEB2 -0.149 | ZER1 0.043 | ZFAND5 0.119 | ZFAND6 0.038 | ZFP91 -0.042 | ZFPL1 0.071 | ZMAT2 0.058 | ZMYM1 0.052 | ZMYM3 0.117 | ZNF143 0.085

CNC(=O)c1ccc(Nc2ncc(C(F)(F)F)c(NCc3nccnc3N(C)S(C)(=O)=O)n2)cc1 [defactinib]
inactive: ZEB2 0.019 | ZER1 0.027 | ZFAND5 0.085 | ZFAND6 -0.045 | ZFP91 0.054 | ZFPL1 -0.083 | ZMAT2 -0.014 | ZMYM3 -0.013 | ZNF143 -0.171
active: ZMYM1 0.558

O=C(Nc1cccc(Nc2ncc(Br)c(NCCc3cnc[nH]3)n2)c1)N1CCCC1
inactive: ZEB2 -0.106 | ZER1 -0.015 | ZFAND5 0.01 | ZFAND6 -0.058 | ZFP91 0.004 | ZFPL1 -0.047 | ZMAT2 0.017 | ZMYM1 -0.136 | ZMYM3 -0.042 | ZNF143 -0.058

O=C1NC(=O)/C(=C\c2ccc3nccnc3c2)S1
inactive: ZEB2 -0.177 | ZER1 0.031 | ZFAND5 -0.017 | ZFAND6 0.007 | ZFP91 0.051 | ZFPL1 0.021 | ZMAT2 -0.015 | ZMYM1 0.005 | ZMYM3 0.079 | ZNF143 0.045

COc1ccc(Cn2ccc3ccc(C(=O)NO)cc32)cc1
active: ZMAT2 0.378
inactive: ZEB2 -0.078 | ZER1 -0.236 | ZFAND5 -0.032 | ZFAND6 0.066 | ZFP91 -0.076 | ZFPL1 0.074 | ZMYM1 -0.056 | ZMYM3 0 | ZNF143 -0.035

CN(CCOc1ccc(C[C@@H]2SC(=O)NC2=O)cc1)c1ccccn1 (racemic) [rosiglitazone]
inactive: ZEB2 0.078 | ZER1 0.103 | ZFAND5 -0.001 | ZFAND6 -0.015 | ZFP91 -0.101 | ZFPL1 -0.03 | ZMAT2 -0.019 | ZMYM1 0.029 | ZMYM3 0.001 | ZNF143 -0.037

Nc1ccccc1NC(=O)c1ccc(CNC(=O)OCc2cccnc2)cc1 [entinostat]
inactive: ZEB2 -0.03 | ZER1 0.049 | ZFAND5 -0.031 | ZFAND6 -0.007 | ZFP91 -0.054 | ZFPL1 -0.03 | ZMAT2 0.081 | ZMYM1 -0.012 | ZMYM3 -0.073 | ZNF143 -0.012

Cc1ccc(Sc2cncc3sc(C(N)=O)cc23)cc1
inactive: ZEB2 -0.012 | ZER1 -0.085 | ZFAND5 -0.047 | ZFAND6 -0.01 | ZFP91 -0.025 | ZFPL1 0.008 | ZMAT2 0.113 | ZMYM1 0.061 | ZMYM3 -0.07 | ZNF143 -0.042

Cc1nc(Nc2ncc(C(=O)Nc3c(C)cccc3Cl)s2)cc(N2CCN(CCO)CC2)n1 [dasatinib]
inactive: ZEB2 -0.226 | ZER1 -0.033 | ZFAND5 0.082 | ZFAND6 0.03 | ZFP91 0.009 | ZFPL1 0.04 | ZMAT2 0.042 | ZMYM1 -0.045 | ZMYM3 0.047 | ZNF143 -0.007

Cc1ccc(-n2nc(C(C)(C)C)cc2NC(=O)Nc2ccc(OCCN3CCOCC3)c3ccccc23)cc1 [doramapimod]
inactive: ZEB2 0.032 | ZER1 -0.163 | ZFAND5 0.106 | ZFAND6 0.017 | ZFP91 0.109 | ZFPL1 -0.098 | ZMAT2 -0.024 | ZMYM1 0.003 | ZMYM3 -0.009 | ZNF143 0.01

COC(=O)[C@H](CCSC)NC(=O)c1ccc(NC[C@@H](N)CS)cc1-c1ccccc1
inactive: ZEB2 -0.382 | ZER1 0.035 | ZFAND5 0.1 | ZFAND6 0.061 | ZFP91 0.064 | ZFPL1 -0.007 | ZMAT2 0.019 | ZMYM1 0.026 | ZMYM3 0.035 | ZNF143 0.013

Cc1ccc(C(=O)N(CCCN)[C@@H](c2nc3cc(Cl)ccc3c(=O)n2Cc2ccccc2)C(C)C)cc1 [ispinesib]
inactive: ZEB2 0.05 | ZER1 0.153 | ZFAND5 -0.07 | ZFAND6 -0.082 | ZFP91 -0.227 | ZFPL1 0.236 | ZMAT2 0.042 | ZMYM1 -0.122 | ZMYM3 -0.013 | ZNF143 -0.038

NCC(=O)Nc1ccc(-n2nc(C(F)(F)F)cc2-c2ccc3c(ccc4ccccc43)c2)cc1
inactive: ZEB2 -0.343 | ZER1 0.03 | ZFAND5 0.103 | ZFAND6 0.061 | ZFP91 0.036 | ZFPL1 0.027 | ZMAT2 0.016 | ZMYM1 0.336 | ZMYM3 0.073 | ZNF143 -0.047

C[C@H](Nc1ncnc2nc[nH]c12)c1cc2cccc(Cl)c2c(=O)n1-c1ccccc1 [duvelisib]
inactive: ZEB2 0.05 | ZER1 -0.154 | ZFAND5 -0.063 | ZFAND6 0.032 | ZFP91 -0.038 | ZFPL1 0.046 | ZMAT2 0.014 | ZMYM1 -0.096 | ZMYM3 0.021 | ZNF143 -0.146

COc1cc(Nc2ncc3c(n2)-c2ccc(Cl)cc2C(c2c(F)cccc2OC)=NC3)ccc1C(=O)O [alisertib]
inactive: ZEB2 0.103 | ZER1 -0.006 | ZFAND5 -0.057 | ZFAND6 -0.079 | ZFP91 -0.013 | ZFPL1 0.014 | ZMAT2 -0.045 | ZMYM1 -0.021 | ZMYM3 0.057 | ZNF143 -0.05
